Source: PubChem (National Center for Advancing Translational Sciences (NCATS))
Shiga inhibitor = inhibitors of Shiga toxin in Vero cells; Vero cells, Shiga toxin protein synthesis inhibition reporter; inhibition, % at 38.7 µM; hit rate 9.2% among 290,000; in the data active = inhibition mostly above about 28%, no sharp cut-off; inactive = mostly below about 43%
CHX counter = affects cycloheximide protein synthesis inhibition readout, counter-screen; cell reporter, cycloheximide protein synthesis inhibition counterscreen; max response, %; hit rate 12% among 300,000; AID 2314; in the data active = max response mostly above about 13%, no sharp cut-off; inactive = mostly below about 14%; note: read at 38.3 µM for the half of the compounds with a filed dose
Pf growth 96h = P. falciparum growth inhibition at 96 hour, primary screen for plastid delayed-death inhibitors | P. falciparum luciferase reporter growth, 96 h | Potency, µM (series often up to 28.7 µM), actives largely listed as inhibitors | hit rate 6.9% among 320,000 | AID 504834
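Compounds incubated with erythrocytes infected by luciferase-expressing P. falciparum (2% hematocrit, 0.05% parasitemia final) for 96 hours, 37 C in 5% CO2. Growth inhibition scored as decreased luciferase luminescence.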
NS1 function inh = influenza NS1 inhibition. Potency, µM (titrated, usually from 46.1 µM). hit rate 0.4% among 270,000; calls by dose curve; note: actives are rising curves; nearly all actives have a fitted effect of over 50% in size
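Growth recovery, yeast-based: influenza A NS1 expressed in S. cerevisiae causes slow growth, and suppressors are detected by OD600. The parent strain without NS1 is used as positive control.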
Giardia FBPA inh = blocks Giardia fructose-bisphosphate aldolase activity | A8B2U2 | purified Giardia FBPA | Potency, µM (doses to about 59.6 µM), most hits filed as inhibitors | hit rate 0.71% among 290,000 | AID 2451; note: nearly all actives have a fitted effect of over 55% in size
Target sequence (A8B2U2 whole entry, looked up): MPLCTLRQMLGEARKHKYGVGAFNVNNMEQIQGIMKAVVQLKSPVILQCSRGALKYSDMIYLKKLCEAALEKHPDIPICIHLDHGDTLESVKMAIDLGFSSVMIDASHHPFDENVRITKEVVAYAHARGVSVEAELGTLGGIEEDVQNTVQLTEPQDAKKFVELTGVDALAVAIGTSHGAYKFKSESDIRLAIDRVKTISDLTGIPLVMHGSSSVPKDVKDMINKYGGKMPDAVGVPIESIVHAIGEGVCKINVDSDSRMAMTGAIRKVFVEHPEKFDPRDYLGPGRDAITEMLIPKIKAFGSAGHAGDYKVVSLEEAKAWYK
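Giardia FBPA (40 nM reagent) was preincubated 10 min at RT with compound (up to 57.5 uM final), then substrate plus GAPDH/TPI/NAD/arsenate coupling system with diaphorase/resazurin was added; resorufin fluorescence (525/598 nm) was read after 20 min.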
Pf growth 48h = inhibits P. falciparum growth in the first generation, 48 h; hit rate 5.9% among 310,000; P. falciparum luciferase growth in erythrocytes, 48 h; Potency, µM (doses to about 28.7 µM), usual class: inhibitors
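First compound was added to culture medium, then infected red cells at 0.1% parasitemia and 2% hematocrit (final). After incubation at 37 C under 5% CO2, luciferase detection reagent was dispensed and light output recorded.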
A number is an active result; - = inactive; ? = inconclusive; . = no result given; ! = not active in a repeat; [ ] = remark or other dose. Hits are enriched below; roughly 21% of the tested compounds scored in any of these assays. Unless noted, calls come from the whole dose curve; as a rule, active = well fitted curve in the direction sought with a large enough effect; inconclusive = small, poorly fitted or top-dose-only effect, or another doubt; inactive = no such curve, though single readings can be large; an effect the other way counts as inactive or inconclusive.

SMILES	Shiga inhibitor	CHX counter	Pf growth 96h	NS1 function inh	Giardia FBPA inh	Pf growth 48h
CC(=O)Nc1ccc(NC(=O)C(C)OC(=O)C2(c3ccc(Cl)cc3)CCCC2)cc1 (stereo not given)	-	-	12µM	-	-	9.3µM
Cc1ccc(NC(=O)Nc2ccc3c(c2)nc(C)n3C)cc1	53.8	33.1	?	-	-	-
O=[N+]([O-])c1cc(-c2nc(-c3ccncc3)no2)cc([N+](=O)[O-])c1	-	-	1.9µM	-	-	?
CC(C)OC(=O)[C@@H]1CC[C@H](C)[C@@H](CCCC=O)O1	.	.	.	.	-	.
CC1=CC(C)(C)n2c(O)c(N=NC(N)=S)c3cccc1c32	-	-	-	-	-	-
O=C(NCC1CCCO1)c1cccc(Oc2ccccc2)c1 (stereo not given)	53.4	33.5	-	-	.	-
COc1ccc(N(CC(=O)Nc2ccc3c(c2)OCO3)S(=O)(=O)c2ccccc2)cc1OC	-	-	?	-	-	2.9µM
CC[n+]1c(-c2ccccc2)c2cc(N)ccc2c2ccc(N)cc21	-	-	0.003µM!	.	?	0.048µM
COC(=O)c1ccc(NC(=O)Nc2ccc3c(c2)nc(C)n3C)cc1	68.4	14.9	-	-	-	?
Cc1nc2ccccn2c1C(=O)N/N=C/c1ccc([N+](=O)[O-])o1	-	-	2.1µM	.	?	?
COC(=O)[C@H](Cc1ccccc1)NC(=O)O[C@@H]1C(=O)c2ccc(OC)cc2O[C@H]1c1ccc2c(c1)OCO2	.	.	.	.	-	.
Nc1nonc1-c1noc(-c2ccccc2)n1	57	42	-	-	-	-
CCCCCC(=O)Nc1cccc(C2=NOC3(C2)C[C@@H](C(N)=O)N(C(=O)Cc2ccc([N+](=O)[O-])cc2)C3)c1 (stereo not given in full)	-	-	?	-	-	?
O=C(Nc1ccc2c(c1)OCO2)N1CCCc2ccccc21	85	35	-	-	-	-
C/C=C(\C)CN1CCC(Oc2cccc(C(=O)NCc3ccccn3)c2)CC1	-	-	-	-	-	-
CC(C)(CSc1ncccn1)NS(=O)(=O)c1ccccc1	-	-	-	-	-	-
CCOC(=O)c1ccc(Nc2cnc3ccccc3n2)cc1	77.9	46.6	-	-	-	-
CCOc1ccc(NCc2nc3ccccc3n2CCOc2ccccc2)cc1	60.9	37.7	6.57µM	-	-	-
Cc1ccc(C(CC(=O)O)NC(=O)CN2C(=O)c3ccccc3C2=O)cc1 (stereo not given)	-	-	-	-	-	-
COc1cccc(S(=O)(=O)NCc2ccc(C(=O)Nc3cccc(Cl)c3)cc2)c1	-	-	9.28µM	-	-	.
CCOC(=O)c1ccc(-c2c(C(=O)OCC)oc3cc(O)c(CC)cc3c2=O)o1	-	-	?	?	-	10µM
Cc1cc(NC(=O)CCCOc2ccc(Cl)cc2Cl)no1	-	-	-	-	-	?
COc1ccc(N2C(=O)N[C@@H](Cc3ccccc3)C2=O)cc1OC	-	-	-	-	-	-
c1ccc(N2OCC3Cn4c(nc5ccccc54)C32)cc1 (stereo not given)	42.0	26.5	-	-	-	-
COC(=O)/C=C1/SC(=Nc2ccc(C)cc2C)NC1=O	-	-	?	-	-	?
SMILES	Shiga inhibitor	CHX counter	Pf growth 96h	NS1 function inh	Giardia FBPA inh	Pf growth 48h
O=C(Nc1nc2ccccc2n1CCN1CCCC1)c1ccc(Cl)cc1	77.9	-	?	-	-	?
Nc1nc(CN2CCN(c3ccccc3F)CC2)nc(Nc2ccccc2)n1	-	-	?	-	-	?
COc1cc(C2C(C#N)=C(N)OC3=C2C(=O)CCC3)cc2c1OCO2 (stereo not given)	-	-	-	-	-	.
CCOc1ccc(N(CC(=O)Nc2cccnc2)S(C)(=O)=O)cc1	-	-	-	-	-	-
CCCCCCCC(=O)OCCOC(=O)CCCCCCC	-	-	.	.	-	.
CCc1ccc(NC(=O)CN(C(=O)N2CCN(CC)CC2)S(=O)(=O)c2ccc(C)cc2)cc1	.	.	-	.	.	-
COc1ccc(C(=O)c2ccccc2)cc1Br	-	-	-	-	.	-
Clc1cccc(Cl)c1-c1noc(-c2ccno2)n1	-	-	-	-	-	?
CC1(C)Cc2c(cnn2-c2ccc(F)cc2)C(NC(=O)CCN2CCCC2=O)C1 (stereo not given)	47	30	?	-	-	-
CCOc1ccc(N(CC(=O)Nc2cccc(Br)c2)S(C)(=O)=O)cc1	64.1	25.7	-	-	-	-
Cc1ccc(NC(=S)c2ccc3ccccc3n2)c(C)c1	85	30	-	-	-	-
CN(C)S(=O)(=O)Oc1cccc(C(=O)Nc2ccc(Cl)c(Cl)c2)c1	117.3	71.7	-	-	-	-
CN(C)C1(CNC(=O)c2ccc(NS(=O)(=O)c3ccc(Cl)c(Cl)c3)cc2)CCCCC1	.	.	13µM	.	.	12µM
O=[N+]([O-])c1cc([N+](=O)[O-])c2oc(-c3ccccc3)c(Br)c2c1O	-	-	-	-	-	-
COc1ccc(CNC(=O)CN2C(=O)NC(C)(c3cccc(Br)c3)C2=O)cc1 (stereo not given)	-	-	?	-	-	-
Cc1sc2nc(C3CC3)nc(NCCNS(=O)(=O)c3ccccc3)c2c1C	-	-	-	-	-	9.28µM
c1nc2ccc(Cc3ccc4nc[nH]c4c3)cc2[nH]1	-	-	-	-	-	-
c1ccc(CSc2nnc(-c3ccco3)n2Cc2ccco2)cc1	-	37.5	?	-	-	?
CCCn1c(NC(=O)C2CCN(S(=O)(=O)c3cccs3)CC2)nc2ccccc21	-	-	-	-	-	10.4µM
CCCC(=O)Nc1nc(C(=O)OCC)cs1	-	17.9	-	-	-	-
CC(=O)Nc1cccc(NC(=O)C(=O)c2cn(CC(=O)N3CCCCC3)c3ccccc23)c1	85	45	?	.	-	-
COC(=O)C1=C(CSc2nc3c(cc2C#N)CN(C)CC3)OC(N)=C(C#N)C1c1ccccc1F (stereo not given)	-	-	11.7µM	?	?	?
Cn1c(=O)n(C/C=C/c2ccccc2)c(=O)c2c1nc1n2CCCN1Cc1ccccc1	-	-	14.7µM	?	-	13.1µM
CO[C@@H]1COC(=O)[C@H](CCSC)NC(=O)C/C=C\[C@@H](C)COC(=O)[C@@H]2CCCN2C(=O)C/C=C\[C@H]1C	.	.	.	.	-[12.9 µM]	.
CCOC(=O)Cn1c(=NC(=O)C(C)C)sc2c(C)cc(C)cc21	-	-	?	-	-	1.9µM
SMILES	Shiga inhibitor	CHX counter	Pf growth 96h	NS1 function inh	Giardia FBPA inh	Pf growth 48h
COc1ccc(CCNC(=O)c2cc(-c3cc(C)cc(C)c3O)n[nH]2)cc1OC	-	-	?	-	-	?
CC(=O)Nc1ccc(NC(=O)CCCSc2nc3ccccc3s2)cc1	-	18.9	-	-	-	-
Cc1ccc(C(=O)CN(CCCC(N)=O)C(=O)c2ccncc2)cc1	.	.	-	.	.	-
CCOc1ccc2c(c1)S/C(=C\c1cccs1)C(=O)N2	69	31	-	-	-	-
CCc1ccc(S(=O)(=O)Nc2cc3c(cc2C)n(C)c(=O)n3C)cc1	-	-	?	-	-	-
CCn1nc(C)c(CNC(=O)Nc2ccc3c(c2)OCO3)c1C	-	45	?	.	-	-
CC(=O)Nc1cccc(-c2csc(Nc3ccc(C)cn3)n2)c1	98	69	?	-	-	-
CN(C)CCCN(C(=O)/C=C/c1cccs1)c1nc2ccc(F)cc2s1	-	-	?	.	-	?
N#CCc1nc(CSc2nc3ccccc3s2)cs1	87.2	58.3	?	-	-	-
Cc1ccc(S(=O)(=O)CCC(=O)NCCN2C(=O)S/C(=C\c3ccccc3)C2=O)cc1	-	16	?	-	-	-
CCNC(=O)CCC(N)C(=O)O (stereo not given)	.	.	.	.	-	.
Nc1ccc(-c2c3ccccc3nc3ccccc23)cc1	-	-	-	-	-	-
